Bioassay records from PubChem.
GBA activity: human lysosomal glucosylceramidase modulation. purified enzyme, resorufin glucoside fluorescence (screen aimed at inhibitors), 20 min. Potency, µM. 1.1% of 48,000 active; in the data active = potency below about 15 µM; inconclusive = mostly about 16 µM to 33 µM;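 also: the screen sought inhibitors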
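Compounds titrated against 0.2 nM normal enzyme, 30 uM resorufin beta-D-glucopyranoside substrate, citrate/phosphate buffer with taurocholate and tween-20, pH 5.9. Reaction ran 20 min at room temperature; fluorescence (Ex 548/Em 600) gave AC50.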
ERK AVP block: inhibitors of vasopressin-stimulated ERK signaling pathway. HEK293-V1b, vasopressin-stimulated pERK AlphaScreen. Potency, µM (top dose mostly 57.5 µM), for inactives: at the highest dose activity, negative = inhibition, hits mostly inhibitors. 0.99% of 72,000 active. AID 995; also: % is scaled to controls: 0 for no effect and ±100 for the full control effect; nearly all actives have a fitted effect of over 55% in size
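qHTS, compounds titrated on V1b-expressing HEK293 cells. Preincubation 30 min at 37C, vasopressin 25 nM for 5 min, lysis 10 min, bead incubation 5 hr at room temperature.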
TSHR ag: agonists of human thyroid stimulating hormone receptor | P16473 | HEK293-CNG-TSHR cells (CNG channel as cAMP sensor), membrane potential dye, cAMP | Potency, µM (doses to about 57.1 µM), inactives show at the top dose activation, usual class: activators | 0.48% of 73,000 active; active = well fitted activation curve with a large enough effect in the main read-out, with a control signal flat, not every such curve was filed as active; inconclusive = small, poorly fitted or top-dose-only effect, or a change in a side signal; inactive = no such curve, though single readings can be large or run the other way; % of control where 0% means no effect;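 also: the control signal comes from parental cells without the receptor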
Target sequence (P16473 whole entry, looked up): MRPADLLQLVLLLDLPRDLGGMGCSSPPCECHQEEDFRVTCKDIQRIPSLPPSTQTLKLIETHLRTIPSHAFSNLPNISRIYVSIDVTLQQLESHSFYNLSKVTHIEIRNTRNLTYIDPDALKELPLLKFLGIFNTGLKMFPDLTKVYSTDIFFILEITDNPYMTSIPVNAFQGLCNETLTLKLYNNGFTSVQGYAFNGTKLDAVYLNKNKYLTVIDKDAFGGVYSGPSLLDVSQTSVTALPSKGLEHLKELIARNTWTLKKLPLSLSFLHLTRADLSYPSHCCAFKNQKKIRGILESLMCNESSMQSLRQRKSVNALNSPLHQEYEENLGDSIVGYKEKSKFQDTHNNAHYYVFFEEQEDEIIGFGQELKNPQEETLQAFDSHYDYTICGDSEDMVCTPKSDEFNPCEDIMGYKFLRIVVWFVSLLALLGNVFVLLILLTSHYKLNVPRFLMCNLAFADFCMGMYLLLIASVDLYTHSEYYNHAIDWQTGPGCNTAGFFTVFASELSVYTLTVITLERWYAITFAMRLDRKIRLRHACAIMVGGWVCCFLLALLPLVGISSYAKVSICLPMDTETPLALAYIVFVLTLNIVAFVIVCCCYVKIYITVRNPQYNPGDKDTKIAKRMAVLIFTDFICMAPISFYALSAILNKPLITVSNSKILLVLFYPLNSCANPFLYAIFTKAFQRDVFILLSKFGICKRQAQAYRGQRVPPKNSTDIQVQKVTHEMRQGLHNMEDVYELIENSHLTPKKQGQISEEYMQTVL
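HEK 293 cells stably expressing TSHR and a modified CNG channel, with CNG-only parental cells as counterscreen, were preloaded 60 min at room temperature with membrane potential dye containing 100 uM RO 20-1724. Compound exposure was 30 min, and depolarization was read as fluorescence at 590 nm.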
PK Bst: pyruvate kinase (B. stearothermophilus) modulation; AID 361; Potency, µM; 1.2% of 51,000 active; purified pyruvate kinase, luminescence ATP production; ribose 5-phosphate activator present at AC10; in the data active = potency below about 11 µM; inconclusive = mostly about 12 µM to 25 µM;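 the screen sought inhibitors and activators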;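 also: scaled between full activation by ribose 5 phosphate and full inhibition by luteolin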
HEK293 cAMP ctrl: raises cAMP in parental HEK293 cells, TSHR agonist counter-screen; 2.5% of 73,000 active; parental HEK293 CNG cAMP sensor, membrane potential fluorescence; Potency, µM (highest dose often 57.1 µM), without a hit: at the top dose activation, most hits filed as activators; also: % of control where 0% means no effect; nearly all actives have a fitted effect of over 55% in size
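Parental HEK 293 cells stably expressing a modified CNG channel (no TSHR) report cAMP rise as membrane depolarization. Membrane potential dye with 100 uM RO 20-1724 was loaded for 60 min at room temperature, then compound added for 30 min; fluorescence read at 590 nm.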
FLuc inh: inhibitors of firefly luciferase | 2.2% of 72,000 active | Potency, µM (series often up to 57.1 µM), without a hit: top-dose activity change, negative = inhibition, most hits filed as inhibitors | purified firefly luciferase, luminescence, 8 min | AID 411; also: % is scaled to controls: 0 for no effect and ±100 for the full control effect; nearly all actives have a fitted effect of over 40% in size
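Substrate buffer containing 10 uM ATP (pH 7.2 imidazole, Mg2+, KCl, detergent, BSA) is dispensed, compound pinned in, then luciferase/luciferin detector mix added. After 8 min at ambient temperature, light output is measured.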
The depositor's hits bear a star; i = inactive; ? = inconclusive; / = no result shown; ! = not confirmed by another sample; [ ] = dose if it differs, or a comment. A selection: hits, their analogues and other compounds. The true share with any hit is near 6.1%. Unless noted, calls follow the shape of the dose curve; as a rule, active = well fitted curve in the direction sought with a large enough effect; inconclusive = small, poorly fitted or top-dose-only effect, or another doubt; inactive = no such curve, though single readings can be large; an effect the other way counts as inactive or inconclusive. Potency is read from the fitted curve at half-maximal effect.

SMILES	GBA activity	ERK AVP block	TSHR ag	PK Bst	HEK293 cAMP ctrl	FLuc inh
CN(C)CCCSc1nc2ccccc2[nH]1	/	5%[11.5 µM]	7%[11.4 µM]	/	-3%[11.4 µM]	1%[11.4 µM]
C=C(C)CNCCN	/	-1%[11.5 µM]	1%[11.4 µM]	/	3%[11.4 µM]	3%[11.4 µM]
O=S(=O)(c1ccc(F)c2ccccc12)N1CCCCC1	>77	25%	?	2.9*	32µM*	1%
O=C(Nc1ccc(N2CCOCC2)cc1)c1cc2ccccc2o1	/	/	-5%	/	0%	/
Cc1ccc(SC/C(O)=C(\C#N)c2nc3ccccc3n2C)cc1	>77	-1%	?	>57	?	3%
O=c1c(-c2ccc(Cl)cc2)nc2cnc(N3CCOCC3)nc2n1C1CC1	/	-4%	3%	/	4%	-1%[11.4 µM]
CCOC(=O)N1CCC(NC(=O)c2cc3c(C)nc4ccccc4c3o2)CC1	/	25µM*	-1%	/	0%	-8%
CC(C)c1nc(SCC(=O)N2CCCC2)c2ccccc2n1	>77	?	/	/	28%	7.9µM*
COC(=O)NC(c1cccc(F)c1)[C@@]1(C(=O)OC)CCCC1=O (stereo not given in full)	/	10%[11.5 µM]	/	/	-4%[11.4 µM]	/
CCn1ccc(C(=O)Oc2ccc(C(C)C)cc2)n1	>77	12%	0%	i	-5%	13µM*
CCCn1cnc2c(SCC(=O)O)nc(N)nc21	/	19%[11.5 µM]	7%[11.4 µM]	/	4%[11.4 µM]	3%[11.4 µM]
O=c1c(O)c(-c2ccc(O)c(O)c2)oc2cc(O)ccc12	/	13µM*!	9%	/	-7%	-2%[11.4 µM]
COc1ccc(-c2coc3cc(O[C@@H]4O[C@@H](CO)[C@@H](O)[C@@H](O)[C@H]4O)cc(O)c3c2=O)cc1	/	/	-3%	/	6%	-1%[11.4 µM]
Cc1ccc2nc(-c3cccc(-c4nc5ccc(C)cc5o4)n3)oc2c1	>77	6%	4%[11.4 µM]	>57	11%	1%
Cc1csc(C(C#N)C(=O)c2cc3ccccc3o2)n1 (stereo not given)	>77	6%	9%	?	7%	13µM*
Clc1ccc(OCc2nc(-c3ccncc3)no2)c(Br)c1	/	-24%	?	/	?	7.9µM*
NCC(=O)N[C@H](CO)C(=O)O	/	-6%[11.5 µM]	9%[11.4 µM]	/	15%[11.4 µM]	-3%[11.4 µM]
Oc1cccc(Nc2nc(NCC3CCCO3)c3ccccc3n2)c1 (stereo not given)	7.6*	16µM*	?	/	?	-14%
COC(=O)CCC(=O)c1oc2ccc(Br)cc2c1N	>77	-14%	3%	/	17%	13µM*
Cc1nc2ccccc2c(=O)n1NCc1cc(Br)cs1	>77	7%	?	/	16µM*	0%
COc1ccc(Oc2ncc3nc(C)c(=O)n(Cc4cccc(OC)c4)c3n2)cc1	/	3%	?	/	25µM*	1%[11.4 µM]
COC(=O)C/C=C\[C@@H](C)[C@@H](/C=N\O[C@@H](C)c1cn([C@H]2COC[C@H]2O)nn1)OC	/	-6%[11.5 µM]	3%[11.4 µM]	/	-2%[11.4 µM]	-1%[11.4 µM]
N#Cc1ccc(CN2CCCC3(CCN(S(=O)(=O)c4ccccc4)CC3)C2)cc1	/	19%	?	/	13µM*	1%[11.4 µM]
C[N+](C)(C)[C@@H](C1=CCCC1=O)c1ccccc1	/	-11%[11.5 µM]	2%[11.4 µM]	/	-2%[11.4 µM]	5%[11.4 µM]
CCOC(=O)CC(=O)CSc1nc2ccc(C)cc2cc1C#N	13*	-8%	-6%	?	5%	-27%
SMILES	GBA activity	ERK AVP block	TSHR ag	PK Bst	HEK293 cAMP ctrl	FLuc inh
O=C(Nc1ccccc1)N(O)c1ccc(Cl)cc1	>77	-8%	-19%	?	-9%	13µM*
Cn1c(/C(C#N)=C(\O)CN2CCN(Cc3ccccc3)CC2)nc2ccccc21	>77	-11%	?	>57	32µM*	0%
CC(=O)c1cccc(NC(=O)Nc2cccs2)c1	/	/	25%	/	14%	/
CCOC(=O)c1c(C)n(C)c2ccc(O)c(S(=O)(=O)c3ccccc3)c12	/	/	/	10*	/	-2%[25.5 µM]
O=C1[C@@H]2[C@H]3[C@H](O)[C@H](O)C/C(=N/OC[C@@H](O)COCc4ccco4)[C@H]3CC[C@H]2C(=O)N1c1ccc(F)cc1F	/	-6%[11.5 µM]	-1%[11.4 µM]	/	-3%[11.4 µM]	0%[11.4 µM]
Brc1ccc(-c2nnc(-c3ccccc3Br)o2)cc1	/	-2%	?	/	?	4µM*
CCOC(=O)Cc1csc(NC(=O)c2ccc3c(c2)OCO3)n1	>77	-15%	2%	/	30%	20µM*
COc1ccc(N2CCN(Cc3cc(=O)oc4cc(-c5ccccc5)c(O)cc34)CC2)cc1	>77	-3%	-3%	>57	-18%	2%
CC(C)(C)C(=O)Nc1ccc(-c2cn3ccsc3n2)cc1	i	15%	?	1.6*	?	1µM*
COc1ccc(-c2nnc3sc(COc4ccc(C)cc4)nn23)cc1	>77	9%	?	>11	20µM*	2%
CCOC(=O)c1ccccc1NC(=O)CSc1nc2ccccc2o1	>77	-10%	?	>57	25µM*	3%
[N-]=[N+]=CC(=O)COC(=O)c1ccccc1	/	-8%[11.5 µM]	4%[11.4 µM]	/	7%[11.4 µM]	1%[11.4 µM]
CCN(CC)C(=O)Oc1ccc2c(=O)c(-c3ccc(OC)cc3)c(C)oc2c1	>77	32µM*	30%	>57	23%	3%
CC(C)(C)n1ncc2c(=O)n(CC(=O)NCc3ccccc3Cl)cnc21	>77	?	/	/	9%	25µM*
CCNc1nc(NCc2ccccc2)nc(Oc2ccc(=O)[nH]n2)n1	>77	?	102%	>57	-3%	0%
[O-][N+]1=c2ccc(Nc3ccccc3)cc2=NC12CCCCC2	>77	?	?	/	-65%	-13%
Clc1ccc(C2=Nn3c(nnc3-c3n[nH]c4c3CCC4)SC2)cc1	?	-7%	?	>57	25µM*	2%
N#CCCCSc1nnc(CSc2nc3ccccc3s2)n1-c1ccccc1	>77	25µM*	?	?	?	-1%
Cc1ccc(C)c(Cn2nnc3c(=O)[nH]c(C4CCCN(C(=O)C5CCCCC5)C4)nc32)c1 (stereo not given)	?	19%	?	>57	20µM*	2%
